# Measurements: PubChem BioAssay AID1259343 (VanderVen Lab, College of Veterinary Medicine, Cornell …, 2017)
# Among all 6,200 compounds or so, about 2,900 (47%) were called active. So high a share suggests a set chosen from earlier hits. The list shows a part of the results. Values without a mark were called inactive. Rule as the data show it: active = inhibition above about 50%; inactive = the rest.
# Experiment: Mycobacterium tuberculosis growth inhibition, primary screen (AID 1259343)
# Details: inhibition: at 10 µM, stronger effect = higher value; outcome: 10 uM
row,Compound,inhibition
1,COc1cc(N/N=C(/C)c2cccc(C(F)(F)F)c2)nc(SC)n1,41.1%
2,Cc1csc2nc(O)c(C(=O)NCc3ccc(F)cc3)c(=O)n12,74.4% (active)
3,Cc1cccc(N2CCN(C(=O)c3cc(COc4ccc(F)c(F)c4)on3)CC2)n1,52.2% (active)
4,COC(=O)c1ccc(CNC(=O)c2ccc3c(c2)OCO3)cc1,55.5% (active)
5,CCc1cc(=O)[nH]c(-n2nc(C)cc2NC(=O)c2cccc(C)c2)n1,101% (active)
6,CCOC(=O)C1CCN(C2CCN(c3nncc(-c4ccccc4)n3)CC2)CC1,-15.5%
7,O=C1c2ccccc2C(=O)c2c1ccc(O)c2O,101% (active)
8,CCCCCOc1ccc(C(=O)N2CCC(O)(c3ccccc3)CC2)cc1OCCCCC,35.2%
9,CN(Cc1cccnc1)c1ccc2c(-c3ccccc3F)noc2n1,90.6% (active)
10,O=C(NCCO)c1ccc(OCc2ccc(Cl)s2)cc1,-5.18%
11,O=C(CSc1nnc(SCc2ccccc2)s1)NN=Cc1ccc([N+](=O)[O-])cc1,83.1% (active)
12,CCOC(=O)C1(CCOc2ccccc2)CCN(Cc2cccc(-n3cccn3)c2)CC1,31.7%
13,Cc1cc(S(=O)(=O)Nc2cccc(Br)c2)ccc1Br,39.6%
14,CC(Sc1nnc(-c2ccc(Br)cc2)o1)C(N)=O (centres undefined),86% (active)
15,CC1CCN(S(=O)(=O)NCc2cc(-c3ccccc3)on2)CC1,20.4%
16,CN(Cc1ccc2nonc2c1)c1nccc(CCC(F)(F)F)n1,31.6%
17,COc1ccc2c(c1)CCC1C2CC[C@@]2(C)C1CC[C@@H]2O (some centres undefined),46%
18,O=C(Cc1ccc(Cl)cc1)NCCSc1ncc(-c2ccccc2)[nH]1,60.9% (active)
19,COc1ccc(O)c(C=Nc2ccc3c(c2)OCO3)c1,65.5% (active)
20,COC(=O)CCc1c(C)nn(-c2nc(C)cc(=O)[nH]2)c1C,43.3%
21,CC(C)c1nccc(-c2nccn2CC2(O)CCN(C)CC2)n1,-4.81%
22,Cc1ccn2c(=O)nc(SCc3ccc(Cl)cc3)nc2c1,77.5% (active)
23,OC(c1cc(F)cc(Cl)c1)c1ncc(-c2ccc3ccccc3c2)[nH]1 (centres undefined),73.4% (active)
24,NCC[C@H](O)C(=O)N[C@@H]1C[C@H](N)[C@@H](O[C@H]2O[C@H](CN)[C@@H](O)[C@H](O)[C@H]2O)[C@H](O)[C@H]1O[C@H]1O[C@H](CO)[C@@H](O)[C@H](N)[C@H]1O,98.7% (active)
25,O=C1NC(=S)NC(=O)C1=Cc1ccc(OCc2ccc(Cl)cc2)cc1,97.1% (active)

row,Compound,inhibition
1,COc1ccc(CN(C(=O)Nc2cccc(Cl)c2)C2CC2)cc1,-5.25%
2,Nc1ccc2oc(-c3cc(F)c(F)cc3Cl)nc2c1,-28%
3,COc1ncc(C(=O)N2CCCC(COc3cccc(F)c3)C2)cn1 (centres undefined),36.7%
4,CC(C)c1cccc(-c2nc3c(NCc4ccccn4)nccc3[nH]2)c1,82.7% (active)
5,CC(=O)O[C@H]1C[C@@H](OC(C)=O)C(C)(C)C2C[C@@H](OC(C)=O)[C@]3(C)C(CC[C@@]4(C)[C@H](c5ccoc5)C(=O)[C@H]5O[C@]543)[C@]21C (some centres undefined),36.2%
6,Cc1ccc(CN(C)C(=O)COc2ccc(O)cc2)o1,80.2% (active)
7,N#CCSc1nnc(-c2ccc3c(c2)OCO3)o1,97.5% (active)
8,O=C(NCCc1ccc(C(F)(F)F)cc1)C1=COCCO1,28.4%
9,O=C(NNc1cccc(Cl)c1)[C@@H]1CCCN1c1nccc(Nc2ccccc2)n1,91.9% (active)
10,CCOc1cc(C2=NN(c3ccc(C)cc3)C(=O)CC2)ccc1O,6.87%
11,COc1ccc(NC(=O)c2csc(C)n2)cc1Cl,-17.7%
12,Cc1cc(N)n(CC(=O)NCCn2c(C)cc3ccccc32)n1,-1.16%
13,CCCc1ccc(C(O)c2ncc(-c3ccccc3C)[nH]2)cc1 (centres undefined),78% (active)
14,Cc1c2cnnc(Sc3ccc(Cl)cc3)c2c(C)n1C,64% (active)
15,CC(C)c1ccc(S(=O)(=O)c2ccc(Cl)cc2)cc1,-10.2%
16,CCCc1cc(=O)[nH]c(-n2nc(C)cc2NC(=O)Cc2cccc3ccccc23)n1,100% (active)
17,COc1cc(/C=C/CN2CCCC(C(=O)Nc3ccc(-c4ccco4)cc3)C2)ccc1O (centres undefined),45.7%
18,CCOc1ccc(N=Nc2c(C)n[nH]c2C)cc1,-45%
19,Cc1ccc(-c2c(C)sc3nc(CN4CCN(Cc5ccccc5)CC4)[nH]c(=O)c23)cc1,96.5% (active)
20,CC(C)c1ccc(C(C)NC(=O)c2cccn2C)cc1 (centres undefined),79% (active)
21,CCN=c1scc(-c2ccc(Br)cc2)n1/N=C1\C(=O)N(C)c2ccccc21,20.4%
22,COc1ccc(-c2csc(C(O)c3cccc(Cl)c3)n2)cn1 (centres undefined),40.1%
23,COc1cccc(C(C)N(C)Cc2nc(-c3cccc(Cl)c3)oc2C)c1 (centres undefined),-0.61%
24,Cc1c(Br)c(C(F)(F)F)nn1CC(=O)Nc1ccc(Oc2cc([N+](=O)[O-])cc([N+](=O)[O-])c2)cc1,61.4% (active)
25,Cn1c(=O)c([N+](=O)[O-])c(N2CCN(Cc3cccc4ccccc34)CC2)c2ccccc21,59% (active)

row,Compound,inhibition
1,O=C1COc2ccc(C3=NNC(=Nc4ccccc4Cl)SC3)cc2N1,11.7%
2,O=C(Cc1cccc(Cl)c1)N1CCOC(COCc2ccccc2F)C1 (centres undefined),30.4%
3,COCC(=O)Nc1ccc(-c2cc(OC)cc(OC)c2)cc1,88.7% (active)
4,CC1(Cc2ccccc2F)C(=O)Nc2ccc(-c3cccnc3)cc21 (centres undefined),55.3% (active)
5,Cc1ccc(C(C)C)cc1OCCCn1cnc2ccccc21,78.4% (active)
6,CCOC(=O)c1sc(N)c(C(=O)OCC)c1C,32.7%
7,CC(C)CN1C(=O)C(=Cc2c(N3CCN(CCO)CC3)nc3ccccn3c2=O)SC1=S,7.51%
8,Cc1nc2cc(NC(=O)C(C)Oc3ccc(Cl)cc3)ccc2o1 (centres undefined),-4.42%
9,COc1cccc(-c2ccc(=O)n(Cc3cccc(F)c3)n2)c1,22.1%
10,COc1cc(OC)c2c(=O)c(-c3ccccc3)coc2c1,70.5% (active)
11,CCCCc1oc2ccccc2c1C(=O)c1cc(I)c(OCCN(CC)CC)c(I)c1,77% (active)
12,S=C(Nc1ccc(-n2cnnn2)cc1)NC1CC2CCC1C2 (centres undefined),103% (active)
13,CCOc1ccc(OCCCOc2ccc(CC)cc2)cc1,-34%
14,O=C(NNc1ccc(Cl)c(Cl)c1)c1ccc(NC(=O)C2CC2)cc1,96.5% (active)
15,Cc1ccccc1-c1cnc(C(O)c2ccc(C(C)(C)C)cc2)[nH]1 (centres undefined),49.1%
16,COc1ccc(-c2cc(NC(=O)C3CC3)ccc2OC)cc1,93.7% (active)
17,O=C1c2cccc(O)c2CCN1Cc1ccc(Br)cc1,19.3%
18,Clc1ccc(-c2nnc(CSc3nncs3)o2)cc1,97.2% (active)
19,Fc1ccccc1OCc1n[nH]c(=S)o1,47.7%
20,O=C1CCc2c(OCc3ncc(-c4cccc(Cl)c4)o3)cccc21,39.9%
21,Brc1ccccc1-c1nnc(SCc2ncc(-c3ccccc3)o2)o1,-4.92%
22,CCOc1ccc(OCCCOc2ccc(C)cc2)cc1,-3.92%
23,O=C1OCC(CO)(CO)N=C1NNc1cc(Cl)ccc1Cl,91.9% (active)
24,N#CC1=C2Sc3ccccc3N2C(O)(C(F)(F)F)C(C(=O)C(F)(F)F)=C1 (centres undefined),71.5% (active)
25,CN(C)c1ccc2cc(NC(=O)C3CC(=O)N(C4CCCC4)C3)ccc2n1 (centres undefined),87.7% (active)

row,Compound,inhibition
1,O=S(=O)(CCCOc1ccc2c(c1)OCO2)NC1CCCCC1,99.2% (active)
2,CCCc1nc2sc3c(NCCN(C)C)ncnc3c2c2c1CCCC2,-36.3%
3,C(=Cc1ccccc1)C=NNc1nn[nH]n1,86.6% (active)
4,CN1CCc2c(sc(NC(=O)C(C)(C)C)c2-c2nc3ccccc3s2)C1,52.2% (active)
5,CC(=NNC(N)=S)c1ccc2c(c1)OCCO2,69% (active)
6,Cc1cccc(C2Oc3ccccc3C3CC(c4ccc5c(c4)OCCO5)=NN32)c1 (centres undefined),-14.9%
7,O=C(Cc1cc(-c2ccc(F)cc2F)on1)NCCc1ccccc1,93.5% (active)
8,CCCCCN(C)C(=O)c1cc(-c2ccc3ccccc3c2)on1,94% (active)
9,CC(C)c1ccc(C2N=C(N)Nc3nc4ccccc4n32)cc1 (centres undefined),13.8%
10,CCCCNC(=S)NNc1ncnc2sc(C)c(C)c12,65.6% (active)
11,Cc1nc(NC(=O)CNC(=O)Cc2cccc(F)c2)sc1SCC#N,81.8% (active)
12,Clc1cnc(NN=Cc2cccs2)c(Cl)c1,-11.6%
13,Fc1ccc(Cc2nc(CSc3c(F)c(F)cc(F)c3F)cs2)c(Cl)c1,50.2% (active)
14,CCCCCCOc1ccc(C(=O)NNS(=O)(=O)c2ccc(C(=O)OC)cc2)cc1,94.8% (active)
15,CCOC(=O)C1=C(COC(=O)c2ccc([N+](=O)[O-])s2)NC(=O)NC1C (centres undefined),21.7%
16,CC(C)NS(=O)(=O)CCCOc1ccc2c(c1)OCO2,50.3% (active)
17,COCCC(=O)N1CCC(C(=O)Nc2cccc(-c3cccc(Cl)c3)c2)CC1,8.7%
18,O=C(NNS(=O)(=O)c1ccc2c(c1)OCCO2)c1cc2c(s1)CCCCC2,20.9%
19,COc1ccc(Nc2ccc3c(C4CC4)noc3n2)cc1,85.2% (active)
20,O=C(Nc1ccc(Cl)c(Cl)c1)Nc1cc(C(F)(F)F)c[nH]c1=O,9.25%
21,O=C(Nc1cccc(/C=C/c2ccccn2)c1)C1CCCC1,97.1% (active)
22,O=S(=O)(Nc1ccccc1Br)c1ccccc1Br,91.4% (active)
23,O=C(/C=C/c1ccccc1)c1ccc(O)cc1O,96.2% (active)
24,N=C1SCC(=O)N1c1ncc(Cc2ccccc2)s1,102% (active)
